Results taken from PubChem BioAssay (NCI).
This is part of a sample that, as a whole, favours compounds with a hit. Of some 79,000 tested, about 15% had one in any assay. A number with no mark means an inactive call. The source made the active and inactive calls. Cut-off read from the data, not from the text of the source: active = growth inhibition above about 70%; inactive = the rest.

What was measured:
[1] = NCI Yeast Anticancer Drug Screen. Data for the rad50 strain (AID 155);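 note: 0% = growth of vehicle-only cultures of the same strain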; details: S. cerevisiae rad50 strain growth inhibition; at 50.0 µM; hits give high values
Outline: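 Readout: growth inhibition relative to vehicle-treated cultures. Compound exposure was carried out in a genetically defined yeast strain deficient in DNA damage repair.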

[2] = NCI Yeast Anticancer Drug Screen. Data for the mec2-1 strain (AID 157); details: S. cerevisiae mec2-1 strain, at 50.0 µM, hits give high values
Outline: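 Readout is yeast growth inhibition, normalised to vehicle-treated controls, in the mec2-1 strain exposed to compound.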

[3] = NCI Yeast Anticancer Drug Screen. Data for the sgs1 mgt1 strain (AID 161);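 note: 0% = growth of cultures given vehicle only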; details: S. cerevisiae sgs1 mgt1 strain, at 50.0 µM, hits give high values
Outline: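 This yeast growth screen uses a strain with defined DNA-repair lesions; compound-treated growth is compared with vehicle-treated growth.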

[4] = NCI Yeast Anticancer Drug Screen. Data for the cln2 rad14 strain (AID 165);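 note: 0% = growth equal to vehicle treated cultures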; details: S. cerevisiae cln2 rad14 strain, at 50.0 µM, hits give high values
Outline: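 Relative to vehicle controls, growth inhibition of compound-treated cln2 rad14 yeast was recorded.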

[5] = NCI Yeast Anticancer Drug Screen. Data for the bub3 strain (AID 167); details: S. cerevisiae bub3 mutant strain, at 50.0 µM, hits give high values
Outline: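 Readout: yeast growth inhibition, expressed relative to vehicle-only wells. The test organism is a mutant strain from a panel with lesions in DNA repair or checkpoint genes.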

[6] = NCI Yeast Anticancer Drug Screen. Data for the mlh1 rad18 strain (AID 175); details: S. cerevisiae mlh1 rad18 strain growth inhibition; at 50.0 µM; hits give high values
Outline: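 Test agents were incubated with a yeast strain of defined genotype (DNA damage repair defect). Inhibition of growth was derived by comparison with vehicle-exposed cultures.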

Row | Compound | growth inhibition [1] | growth inhibition [2] | growth inhibition [3] | growth inhibition [4] | growth inhibition [5] | growth inhibition [6] [%]
1 | O=S1Nc2ccccc2[C@H]2[C@@H]1[C@H]1O[C@@H]2c2ccccc21 (stereo partly drawn) | -3.6% | -5.65% | -23.6% | -27.6% | -6.6% | -0.85
2 | Cc1nnc(CC#N)n1NC(=O)CC#N | 3.95% | -3.15% | -2.7% | -18% | 8.65% | 9.95
3 | C=C1C(=O)C=C2C=C3C(=O)C(C)(C)C[C@]3(O)C12C (stereo partly drawn) | 84.3% (active) | 92% (active) | 89% (active) | 82.5% (active) | 86.2% (active) | -21.7
4 | C=CCCCCCCCCC(=O)Nc1cc(Cl)ccc1C | -0.25% | -5% | -10.4% | -22.9% | -10.8% | -2.7
5 | COc1ccccc1C1C(C(=O)Nc2ccccc2)=C(C)NC(C)=C1C(=O)Nc1ccccc1 | -3.2% | -21.9% | -36.2% | 15.1% | -3.85% | -11.2
6 | CCOC(=O)C(Cc1ccc(O)cc1)NC(=O)c1cc2c(cn1)[nH]c1ccccc12 (stereo not drawn) | 11% | 16.2% | 7.45% | -19.8% | -1% | 4.65
7 | CC(=O)N1C(Nc2ccccn2)CCN1c1ccccc1 (stereo not drawn) | -30.9% | -45.3% | -21.4% | 16.6% | 7.9% | -23.2
8 | N#CC(C(=O)C(=O)Nc1cccc(C(F)(F)F)c1)c1cccc(Cl)c1 (stereo not drawn) | 19.1% | 11.4% | 14.8% | 12.2% | 19.6% | 28.9
9 | COC(=O)c1cccc2c(N)c(N)cc(C(=O)OC)c12 | 17.5% | 18.2% | 24.8% | 28.2% | 9.3% | 31.4
10 | CCOC(=O)/C(C#N)=N\Nc1ccccc1 | -15.5% | 14.6% | -1.7% | -25.3% | -1.85% | -12.9
11 | S=C(N/N=C/c1ccc(Cl)cc1Cl)NC1CCc2ccccc21 (stereo not drawn) | -12.3% | 20.5% | -9.7% | -33.8% | -7.95% | -9.25
12 | N#Cc1c(N)c(C(=O)O)nn(-c2cccc(C(F)(F)F)c2)c1=O | -8.95% | 1.7% | 44% | 10.8% | -11.2% | -15.9
13 | O=C(c1ccccc1)C(c1ccccc1)S(=O)(=O)N1CCCC1 (stereo not drawn) | -4.65% | 5.65% | 21.6% | -1.4% | 12.7% | 26.9
14 | O=C(Oc1cccc2ccccc12)c1ccccc1 | -10.4% | 15.6% | -5.2% | -76.2% | 6.25% | -9.45
15 | O=C(O)CCCCCCc1ccc2ccccc2n1 | 16.8% | 13.8% | 16.5% | 10% | 7.05% | -3.55
16 | Nc1nc(N)c(N=Nc2ccc(C(=O)O)c(O)c2)c(N)n1 | 5.5% | 3.5% | -0.7% | 12.8% | -11.9% | 13
17 | CCOC(=O)c1ccc(NC(=O)c2ccc(Cl)cc2Cl)cc1 | -7.7% | 18.6% | 6.5% | -18.1% | 36.6% | -4.25
18 | CC(=O)NC1C(OC(C)=O)OC(COC(c2ccccc2)(c2ccccc2)c2ccccc2)C(O)C1OC(C)=O (stereo not drawn) | 63.9% | 47.5% | 5% | 41.2% | 47.2% | 44
19 | Cc1ccc2c(c1)C(c1cccc3ccccc13)OC2=O (stereo not drawn) | 21.6% | 1.65% | 40.2% | 33.3% | 14.2% | 29.4

Row | Compound | growth inhibition [1] | growth inhibition [2] | growth inhibition [3] | growth inhibition [4] | growth inhibition [5] | growth inhibition [6] [%]
20 | N#Cc1ccccc1OCCCCOc1ccccc1C#N | 8.7% | 14% | 15.2% | 14.2% | 18.7% | 16.1
21 | COc1c(C)c2c(c(C)c1Cl)Oc1c(C=O)c(O)c(Cl)c(C)c1C(=O)O2 | 55% | 25.4% | 44.9% | 23.6% | 29.4% | 54.4
22 | COC(=O)/C(=C\SCc1ccccc1)NC(C)=O | 0.45% | 6.7% | -1.55% | -7.7% | -24.2% | -20.8
23 | Cc1ccc(C(O)/C(=N/N)c2nc3ccc([N+](=O)[O-])cc3[nH]c2=O)cc1 (stereo not drawn) | 6.45% | -20.1% | -28.8% | -13.2% | -9.4% | -12.1
24 | CCN1C(NN)=NS(=O)(=O)c2ccccc21 | -31.1% | -7.55% | -15.2% | -19.9% | 8.2% | 10.8
25 | CC(=O)Nc1ccc(S(=O)(=O)N=S(c2ccccc2)c2ccccc2)cc1 | 14.7% | 3.05% | 8.45% | 10.8% | -7.2% | -0.25
26 | CCOC(=O)C(N=Nc1ccc(C)cc1Br)C(C)=O (stereo not drawn) | 16.2% | 13.9% | 24.9% | 15.6% | 22.4% | 24.1
27 | CC(C)C(Nc1ncnc2nc[nH]c12)C(=O)O (stereo not drawn) | -25.6% | -15.2% | -6.65% | -35.2% | -23.2% | -16.9
28 | N#CC(N)(C(=O)C(=O)NCCCNC(=O)C(=O)C(N)(C#N)c1ccc(Cl)cc1)c1ccc(Cl)cc1 (stereo not drawn) | -37% | -1.45% | -32.4% | -18.6% | -35.1% | -28.7
29 | O=c1c2ccccc2c(=O)n2n1CC=CC2 | -6.45% | -4.2% | -1.75% | -15.2% | -2.75% | -1.9
30 | COc1ccc(Cl)cc1NC(=O)Nc1cccc(C(C)=O)c1 | -4.55% | 16.6% | 11.3% | -13.3% | 17.9% | 31.4
31 | CCOC(=O)Cn1c(=O)c2ccccc2c2cc([N+](=O)[O-])ccc21 | -6.45% | 11.3% | 13.2% | 5.95% | -3.65% | -11.7
32 | Cc1cc([N+](=O)[O-])ccc1NC(=O)C(Br)C(Br)C(=O)O (stereo not drawn) | 31.1% | 64.5% | 75.9% (active) | 15.8% | 75.8% (active) | 49.1
33 | CCC(=O)Nc1ccc(F)cc1 | -4.65% | 1.45% | -0.45% | -27.4% | -10.9% | 4.3
34 | CCCC(=O)c1ccc(C)cc1 | -1.2% | -18.8% | -4.2% | 13.5% | 8.65% | 2.65
35 | Oc1cc2c(cc1O)-c1[nH]ncc1CC2 | 24.5% | 0.25% | 3.35% | -17.4% | 4.55% | -4.55
36 | CCCCCCCCNC(C(=O)c1ccc(Cl)cc1)c1ccc(Cl)cc1 (stereo not drawn) | 8.05% | 17.4% | 21.6% | -18.3% | -8% | 25.8
37 | O=c1[nH]c(Sc2ccccc2)nc2ccccc12 | 15.7% | 9.45% | 13.1% | -58.1% | 18.2% | 7.25
38 | Fc1ccc(-c2cc(-c3cccs3)cc(-c3ccccc3)n2)cc1 | 8.6% | -9.45% | 21.2% | 8.55% | 20.8% | 11.1
